Among all 3,200 compounds or so, about 300 (9.4%) showed activity. What follows is part of a selection rich in actives, with near analogues and random picks from the rest.
System: A673/TR/shEF
Test: cell viability (LOESS-normalised, relative to median of negative controls) (log2 ratio); higher = more viable cells (less compound effect), active = hit call of the paper (over 3 MAD below the median)
Settings: treatment time: 72 h
Method in brief: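 Doxycycline, present or absent from 24 h before compounds, was used to induce EWS-FLI1 shRNA knockdown in A673/TR/shEF Ewing sarcoma cells at 1,500 per well in 384-well plates. Cells then received library compounds at two or more concentrations, or DMSO controls, for three days. Viability was measured by CellTiter-Glo luminescence on an Envision reader, and per-plate LOESS correction, division by the negative-control median and log2 transformation followed.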

[1] = 0.25 µM, library screen: screen2, EWS-FLI1 expression: high (no doxycycline)
[2] = 0.25 µM, library screen: screen2, EWS-FLI1 expression: low (doxycycline-induced shRNA knockdown)
[3] = 2.5 µM, library screen: screen2, EWS-FLI1 expression: high (no doxycycline)
[4] = 2.5 µM, library screen: screen2, EWS-FLI1 expression: low (doxycycline-induced shRNA knockdown)
[5] = 0.25 µM, library screen: screen1, EWS-FLI1 expression: high (no doxycycline)
[6] = 0.25 µM, library screen: screen1, EWS-FLI1 expression: low (doxycycline-induced shRNA knockdown)
[7] = 2.5 µM, library screen: screen1, EWS-FLI1 expression: high (no doxycycline)
[8] = 2.5 µM, library screen: screen1, EWS-FLI1 expression: low (doxycycline-induced shRNA knockdown)
[9] = 0.103 µM, library screen: screen3, EWS-FLI1 expression: high (no doxycycline)
[10] = 0.103 µM, library screen: screen3, EWS-FLI1 expression: low (doxycycline-induced shRNA knockdown)
[11] = 0.308 µM, library screen: screen3, EWS-FLI1 expression: high (no doxycycline)
[12] = 0.308 µM, library screen: screen3, EWS-FLI1 expression: low (doxycycline-induced shRNA knockdown)
[13] = 0.926 µM, library screen: screen3, EWS-FLI1 expression: high (no doxycycline)
[14] = 0.926 µM, library screen: screen3, EWS-FLI1 expression: low (doxycycline-induced shRNA knockdown)
[15] = 2.8 µM, library screen: screen3, EWS-FLI1 expression: high (no doxycycline)
[16] = 2.8 µM, library screen: screen3, EWS-FLI1 expression: low (doxycycline-induced shRNA knockdown)
[17] = 8.3 µM, library screen: screen3, EWS-FLI1 expression: high (no doxycycline)
[18] = 8.3 µM, library screen: screen3, EWS-FLI1 expression: low (doxycycline-induced shRNA knockdown)
[19] = 25 µM, library screen: screen3, EWS-FLI1 expression: high (no doxycycline)
[20] = 25 µM, library screen: screen3, EWS-FLI1 expression: low (doxycycline-induced shRNA knockdown)
[21] = 0.025 µM, library screen: screen1, EWS-FLI1 expression: high (no doxycycline)
[22] = 0.025 µM, library screen: screen1, EWS-FLI1 expression: low (doxycycline-induced shRNA knockdown)
[23] = 25 µM, library screen: screen1, EWS-FLI1 expression: high (no doxycycline)
[24] = 25 µM, library screen: screen1, EWS-FLI1 expression: low (doxycycline-induced shRNA knockdown)

Measured: cell viability (log2)

CO[C@H]1C=CC2CCN3CCC4=C(CC(=O)OC4)[C@]23C1 (some centres undefined)
inactive: [1] 0.124 | [2] 0.124 | [3] 0.0895 | [4] 0.152

CC1(C)OC(=O)C=C[C@@]2(C)C1C[C@@H](O)[C@]1(C)C2CC[C@@]2(C)[C@H](c3ccoc3)OC(=O)C3OC321 (some centres undefined)
inactive: [5] 0.0796 | [6] 0.0686 | [7] 0.159 | [8] 0.0743

Cc1nc2ccc(NC(=S)N3CCCC3)cc2nc1C
inactive: [5] -0.0193 | [6] 0.0405 | [7] 0.0212 | [8] 0.0752

CC1=C(C(=O)Nc2cccc(Cl)c2)C(c2cccs2)NC(=S)N1 (centres undefined)
inactive: [5] 0.0938 | [6] 0.0927 | [7] 0.145 | [8] 0.108

O=C(Nc1cccc(Cl)c1)/C(=C\c1ccco1)NC(=O)c1cccs1
inactive: [5] -0.0172 | [6] 0.0581 | [7] 0.0419 | [8] 0.0226

Cc1cn2c(=O)c3ccccc3nc2nc1Nc1ccccc1C(=O)O
inactive: [5] 0.138 | [6] 0.0987 | [7] 0.0749 | [8] 0.0532

O=C1C=CC2=C3c4cc(O)c(O)cc4CC3(O)COC2=C1 (centres undefined)
inactive: [5] 0.163 | [6] 0.195 | [7] 0.225 | [8] 0.28

COc1ccc(C2COc3c(ccc(O)c3OC)C2)c(OC)c1O (centres undefined)
inactive: [5] 0.108 | [6] 0.0205 | [7] 0.0667 | [8] -0.00772

COc1cc(OC)c2c(=O)c(-c3ccccc3)coc2c1
inactive: [5] 0.0176 | [6] 0.0621 | [7] 0.0815 | [8] 0.1

CN(C)C/C=C/C(=O)Nc1cc2c(Nc3ccc(F)c(Cl)c3)ncnc2cc1O[C@H]1CCOC1
inactive: [9] -0.033 | [10] 0.00738 | [11] -0.0507 | [12] -0.00854 | [13] 0.0161 | [14] -0.000186 | [15] 0.00307 | [16] -0.0241 | [17] -0.0486 | [18] -0.0662
active: [19] -1.35 | [20] -1

CS(=O)(=O)CCNCc1ccc(-c2ccc3ncnc(Nc4ccc(OCc5cccc(F)c5)c(Cl)c4)c3c2)o1
inactive: [9] 0.145 | [10] 0.0528 | [11] 0.146 | [12] 0.112 | [13] 0.139 | [14] 0.114 | [15] 0.0651 | [16] 0.113 | [17] 0.0899 | [18] 0.0389 | [19] 0.0387 | [20] 0.0962

COc1cc2c(N3CCN(C(=O)Nc4ccc(OC(C)C)cc4)CC3)ncnc2cc1OCCCN1CCCCC1
inactive: [9] -0.0129 | [10] -0.0538 | [11] -0.0428 | [12] -0.0392 | [13] -0.0343 | [14] -0.0604 | [15] 0.0597 | [16] 0.0175 | [17] 0.0441 | [18] 0.0441 | [19] -0.0915 | [20] 0.0601

COc1cc2ncnc(Nc3ccc(F)c(Cl)c3)c2cc1OCCCN1CCOCC1
inactive: [9] 0.066 | [10] 0.0855 | [11] 0.103 | [12] 0.0493 | [13] 0.114 | [14] 0.0535 | [15] 0.136 | [16] 0.0991 | [17] 0.00987 | [18] 0.0751 | [19] -0.0152 | [20] 0.0721

COc1cc2c(Nc3ccc(Br)cc3F)ncnc2cc1OCC1CCN(C)CC1
inactive: [9] -0.0043 | [10] 0.0398 | [11] -0.0447 | [12] 0.068 | [13] 0.0443 | [14] 0.0503 | [15] -0.0379 | [16] 0.00456 | [17] -0.00527 | [18] -0.0123 | [19] -0.0986 | [20] -0.0825

C=CC(=O)Nc1cc2c(Nc3ccc(F)c(Cl)c3)ncnc2cc1OCCCN1CCOCC1
inactive: [9] 0.0394 | [10] 0.0254 | [11] -0.016 | [12] 0.0224 | [13] -0.0215 | [14] -0.0107 | [15] -0.0981 | [16] -0.0776 | [18] -0.0307
active: [17] -0.188 | [19] -0.199 | [20] -0.281

CCCCCCCCCCCCCCCC(=O)NCC(COP(=O)([O-])OCC[N+](C)(C)C)OCC (centres undefined)
inactive: [1] 0.198 | [2] 0.0364 | [3] 0.0761 | [4] -0.0192

COc1ccc(C(=O)c2ccccc2)c(O)c1O
inactive: [5] 0.123 | [6] 0.143 | [7] 0.244 | [8] 0.216

COc1ccc2c(c1)c(CC(=O)Nc1ccc(NC(C)=O)cc1)c(C)n2C(=O)c1ccc(Cl)cc1
inactive: [1] -0.0274 | [2] 0.0874 | [3] 0.0757 | [4] 0.214

CCCN(CCC)CCc1cccc2c1CC(=O)N2
active: [1] -0.0806 | [2] -0.203 | [3] -3.18 | [4] -2.79

CCN1C(=O)/C(=C/c2c(N3CCN(C)CC3)nc3ccccn3c2=O)SC1=S
inactive: [5] 0.0782 | [6] 0.0798 | [7] 0.126 | [8] 0.0777

COc1ccc(-c2nn(-c3ccccc3)cc2C=O)cc1[N+](=O)[O-]
inactive: [5] 0.000395 | [6] 0.0393 | [7] 0.0878 | [8] 0.0816

C=C(c1ccccc1)c1cc(O)c(OC)cc1O
inactive: [5] -0.0139 | [6] -0.00424 | [7] 0.0356 | [8] 0.0603

COc1cc2ncc(-c3ccccc3)nc2cc1OC
inactive: [21] 0.165 | [22] -0.00441 | [5] 0.202 | [6] 0.0199 | [1] 0.139 | [2] 0.0671 | [7] -0.0715 | [8] 0.188 | [3] 0.212 | [4] 0.201 | [24] 0.175
active: [23] -0.157

Cc1cc2ncc(-c3ccccc3)nc2cc1C
inactive: [21] 0.21 | [22] 0.0761 | [5] 0.265 | [6] 0.0996 | [8] 0.141 | [24] 0.0902
active: [7] -0.0894 | [23] -0.147

O=C(Nc1ccccn1)c1cc(-c2ccccc2)nc2ccccc12
inactive: [5] 0.083 | [6] -0.00975 | [7] 0.0888 | [8] -0.0311

COc1ccccc1N(C(N)=O)c1nc(-c2cccnc2)nc2ccccc12
inactive: [1] 0.155 | [2] 0.0439 | [3] 0.275 | [4] 0.0633

Source: the supplement of paper PMC6089552
